Source: PubChem (National Center for Advancing Translational Sciences (NCATS))
Hits are enriched below; roughly 0.83% of the tested compounds scored in any of these assays.
GLS inhibitor: blocks human kidney-isoform glutaminase activity. GLS enzymatic activity, qHTS titration. Potency, µM (doses to about 45.5 µM), for the others: top-dose activity change, negative = inhibition, most hits filed as inhibitors. 410,000 tested, 0.21% active; active = well fitted inhibition curve with a large enough effect; inconclusive = small, poorly fitted or top-dose-only effect, or another doubt; inactive = no such curve, though single readings can be large or run the other way; also: potency is read from the fitted curve at half-maximal effect; % is scaled to controls: 0 for no effect and ±100 for the full control effect
Target sequence (O94925 whole entry, looked up, canonical isoform): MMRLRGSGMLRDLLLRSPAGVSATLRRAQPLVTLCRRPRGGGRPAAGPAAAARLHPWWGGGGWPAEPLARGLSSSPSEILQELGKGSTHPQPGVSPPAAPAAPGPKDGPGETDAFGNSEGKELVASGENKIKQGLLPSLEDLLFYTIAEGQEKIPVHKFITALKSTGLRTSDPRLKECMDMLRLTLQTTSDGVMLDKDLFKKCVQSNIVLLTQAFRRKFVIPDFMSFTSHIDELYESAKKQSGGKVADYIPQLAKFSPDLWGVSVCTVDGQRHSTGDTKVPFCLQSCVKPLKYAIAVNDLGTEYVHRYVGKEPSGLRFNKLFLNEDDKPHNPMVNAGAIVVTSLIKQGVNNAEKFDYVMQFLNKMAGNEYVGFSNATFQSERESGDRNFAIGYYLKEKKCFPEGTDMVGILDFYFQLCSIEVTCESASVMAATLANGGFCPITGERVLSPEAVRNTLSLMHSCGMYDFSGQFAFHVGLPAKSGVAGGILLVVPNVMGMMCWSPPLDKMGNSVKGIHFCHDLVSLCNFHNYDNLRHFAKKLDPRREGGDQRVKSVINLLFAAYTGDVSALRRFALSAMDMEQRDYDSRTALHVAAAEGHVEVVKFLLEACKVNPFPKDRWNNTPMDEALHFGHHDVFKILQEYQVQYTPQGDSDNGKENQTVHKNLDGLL
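Assay buffer: 45 mM KH2PO4 pH 8.2, 0.02% Tween-20. hKGA acts on L-glutamine (1 mM solution added); product glutamate is reported by an oxidase/peroxidase Amplex Red coupling, with fluorescence taken at baseline and 30 min.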
CtBP-E1A blk: inhibitors of CtBP/E1A interaction. AlphaScreen GST-E1A/His-CtBP binding, 1536-well; hits give low values. activity change, % (no concentration beside the values). 340,000 tested, 0.49% active. AID 651724; also: % is scaled to controls: 0 for no effect and ±100 for the full control effect
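Steps: dispense buffer (Tris pH 8.0, NaCl 300 mM, TCEP 1 mM, BSA, Tween 20); add 5X protein mix (GST-E1A, His-CtBP, 125 nM each); pin 23 nL compound; 2 h at 37 °C, dark; add 5X beads (50 ug/mL); 1 h; read.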
Six1-Eya2 blk: Six1/Eya2 interaction inhibition; Q15475+O00167; AlphaScreen GST-Six1/His-Eya2 binding, biochemical; hits give low values; activity change, % (concentration not given with the values); 360,000 tested, 0.56% active; AID 651725; also: % is scaled to controls: 0 for no effect and ±100 for the full control effect
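Six1/Eya2 binding was read as AlphaScreen signal after compounds were pinned into GST-Six1 plus His-tagged Eya2 (5X stock 250/500 nM) in pH 8.0 Tris/NaCl/TCEP buffer, beads added, then incubated 1 h, 37 C, dark.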
Menin-MLL TR inh: inhibitors of human menin-MLL interaction, mutant MLL peptide; O00255; Menin + Texas Red MLL mutant peptide, fluorescence polarization; Potency, µM (doses to about 61.6 µM), inactives show at the highest dose FP activity change, negative = inhibition, most hits filed as inhibitors; 270,000 tested, 0.23% active; AID 1768; active = well fitted inhibition curve with a large enough effect in the polarisation, with a control signal flat, not every such curve was filed as active; inconclusive = small, poorly fitted or top-dose-only effect, or effect the other way, or a change in a side signal; inactive = no such curve, though single readings can be large or run the other way; the % refers to the polarisation; also: potency is read from the fitted curve at half-maximal effect; % of control where 0% means no effect
MLL CXXC-DNA inh: blocks binding of human MLL CXXC domain to DNA; AID 2662; 290,000 tested, 0.037% active; Potency, µM (top dose mostly 115 µM), for the others: top-dose activity change, negative = inhibition, most hits filed as inhibitors; MLL-CXXC / FITC-HOXA9 DNA fluorescence polarization; Q03164; active = well fitted inhibition curve with a large enough effect in the polarisation, with a control signal flat, not every such curve was filed as active; inconclusive = small, poorly fitted or top-dose-only effect, or effect the other way, or a change in a side signal; inactive = no such curve, though single readings can be large or run the other way; the % refers to the polarisation; also: potency is read from the fitted curve at half-maximal effect
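Steps: dispense CXXC domain solution (7 uM) → pin compounds or unlabeled HOX-A9 DNA control → 5 min ambient → add FLSN-HOX-A9 solution (50 nM) → spin → 30 min ambient → fluorescence polarization. Tris pH 7.5/NaCl/DTT/BSA buffer.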
Menin-MLL FL inh: displaces fluorescein MLL peptide from human menin; 290,000 tested, under 10 active; AID 1766; FP activity change, % at 61.4 µM; Fluorescence polarization, fluorescein-MLL peptide displacement from menin; active = well fitted curve in the direction sought with a large enough effect in the polarisation, not every such curve was filed as active; inconclusive = small, poorly fitted or top-dose-only effect, or effect the other way, or a change in a side signal; inactive = no such curve, though single readings can be large or run the other way; the % refers to the polarisation; also: % of control where 0% means no effect
Numbers without * were called inactive; ? = inconclusive; . = not tested or not shown; ! = repeats disagree; [ ] = dose if it differs, or a comment. Rule as the data show it, unless noted: active = activity change below about -65%; inconclusive = mostly about -30% to -63%; inactive = weaker than that.

SMILES	GLS inhibitor	CtBP-E1A blk	Six1-Eya2 blk	Menin-MLL TR inh	MLL CXXC-DNA inh	Menin-MLL FL inh
CCNC(=O)[C@H]1CCCN1C(=O)[C@H](CCCN=C(N)N)NC(=O)[C@H](CC(C)C)NC(=O)[C@H](CC(C)C)NC(=O)[C@@H](Cc1ccc(O)cc1)NC(=O)[C@H](CO)NC(=O)[C@@H](Cc1c[nH]c2ccccc12)NC(=O)[C@H](Cc1cnc[nH]1)NC(=O)[C@@H]1CCC(=O)N1	20%	.	.	.	.	.
CC(=O)c1ccc(OC(=O)CCc2nc3ccccc3s2)cc1	7%	-7	-12	0%	32%	0
COc1ccccc1C(CCNCc1ccc(N(C)C)cc1)c1ccc(OC(C)C)cc1 (centres undefined)	16%	.	-84*	?	7%	-1
N=c1c(C(=O)NCCc2ccccc2)cc2c(=O)n3ccccc3nc2n1Cc1ccco1	-13%	-2	0	3%	10%	13
Cc1cc(N/N=C/c2ccc(O)cc2)nc(NS(=O)(=O)c2ccccc2)n1	13µM*	?	-73*	-3%	11%	-1
C=CCOc1ccc(C(c2c(C(=O)O)[nH]c3ccccc23)c2c(C(=O)O)[nH]c3ccccc23)cc1	81%	-1	-13	?	2%	-2
C[C@@H](CCc1ccccc1)NC[C@H](O)c1ccc(O)c(C(N)=O)c1	22%	.	.	1%[24.8 µM]	16%	-1[24.8 µM]
O=c1[nH]c(/C=C2\C=Nc3ccccc32)c(O)n1Cc1ccccc1F	7.9µM*	-12	-20	?	4%	23
O=C(NC(=S)Nc1nc(-c2cccc3ccccc23)cs1)c1cc2ccccc2o1	7%	3	-12	25µM*	7%	7
Cc1ccc(N2CCOCC2)c2c1C(=O)c1ccccc1C2=O	4%	?	-76*	-15%	-20%	0
Cc1cc(C)nc(Nc2nc(C(N)CCc3ccccc3)cs2)n1 (centres undefined)	18%	-25	-21	.	.	.
COc1cc(NS(=O)(=O)c2cccc([N+](=O)[O-])c2)c2ncccc2c1	.	.	.	?	.	-1
c1ccc(CCNc2ccnc3cc4ccccc4cc23)cc1	-1%	-20	11	22µM*	?	-21
O=C(CNC(=O)c1ccco1)N/N=C/c1cc(Br)ccc1O	-6%	-86*	-97*	-16%	7%	-1
CCOC(=O)c1ccc2c(c1)C1C=CCC1C(C(=O)O)N2 (centres undefined)	.	.	.	?	-3%	-2
COc1cc(OC)c2c(-c3ccccc3)cc(=O)oc2c1C(CCN1CCN(c2ccccc2)CC1)c1ccc(N(C)C)cc1 (centres undefined)	-3%	?	?	-12%	5%	1
COc1ccccc1COCC(O)CNCCc1ccc(C(F)(F)F)cc1 (centres undefined)	-6%	0	-23	22µM*	13%	-7
Cc1nc(Nc2ccc(C(=O)O)cc2)nc(Nc2ccc(C(=O)O)cc2)c1[N+](=O)[O-]	5%	.	-75*	?	-24%	-2
O=C(Nc1nc(-c2ccc3c(c2)Cc2ccccc2-3)cs1)c1ccccc1	4%	16	5	16µM*	5%	2
CC(C)(C)OC(=O)N1CCC(c2c(C(=O)NCc3cccs3)cnn2-c2ccc(F)cc2F)CC1	5%	.	.	.	.	.
c1ccc(-c2nnc(-c3ccccn3)nc2NC2CCCCC2)cc1	-16%	-95*	-84*	0%	?	5
O=C(CCS(=O)(=O)c1ccccc1)Nc1nc(-c2ccccn2)cs1	-1%	-80*	-11	.	.	.
O=C(CNC(=O)c1ccccc1F)N/N=C/c1cc(Br)ccc1OC(=O)/C=C/c1ccco1	-5%	-92*	-90*	17%	53%	13
COc1ccc(/C=C/C(=O)NC(=S)NNC(=O)c2cccnc2)cc1	15%	1	?	6%	-11%	5
COc1ccc(-c2cc(=O)c3c(O)cc(O[C@H]4OC(COC5OC(C)C(O)C(O)[C@H]5O)C(O)C(O)C4O)cc3o2)cc1O (some centres undefined)	?	.	.	25µM*	12%	1
c1ccc(N=Nc2ccc3cccccc2-3)cc1	6%	-90*	-98*	.	.	.
COc1ccccc1NC(=O)CCCCCN1C(=O)c2cccc([N+](=O)[O-])c2C1=O	10%	0	-1	-1%	-11%	-3
COc1ccc(C2/C=C\[C@H](O[Si](C)(C)C(C)(C)C)[C@H](C(C)C)CC(=O)N2Cc2ccccc2)cc1 (some centres undefined)	.	.	.	-19%	.	0
O=C(CCc1ccccc1)NC(c1cccs1)c1cc(Cl)c2cccnc2c1O (centres undefined)	5%	24	-2	?	10%	-9
